Measured values published in PubChem BioAssay (Tox21).
Records with an inconclusive call do not appear. Unmarked numbers belong to inactive results. The call rests on the fitted dose curve. Non-standard residues stand in square brackets, D forms with d. Residues, ends and D or L forms follow the SMILES beside them. *: point of attachment. Sta = CC(C)C[C@H](N)[C@@H](O)CC(=O)O; Isovaleryl = CC(C)CC(=O)*

assay: qHTS assay to identify small molecule agonists of H2AX - cell viability counter screen (AID 1224847); conditions: CHO-K1 viability, CellTiter-Glo luminescence, 3 h; series mostly up to 154 µM; activity change, negative = cytotoxicity: at the top concentration; further: top concentration of the series differs between compounds; nearly all actives have a fitted effect of over 30% in size
From the text: National Center for Advancing Translational Sciences [NCATS]
NIH Chemical Genomics Center [NCGC]
U.S. Environmental Protection Agency [EPA]
National Institutes of Environmental Health Sciences [NIEHS]
National Toxicology Program [NTP]
U.S. Food and Drug Administration [FDA]
HTRF phospho-H2AX (Ser139) assay (Cisbio Bioassays, US) enables the quantitative detection of the histone variant H2AX when phosphorylated on serine 139. When double-stranded DNA breaks, either by ionizing radiation or endogenous physiological processes, H2AX becomes phosphorylated at Ser139. This phospho-Ser139 serves as a sensitive biomarker for the detection of such breaks, localizing the site of DNA repair. So, HTRF phospho-H2AX Ser139 is a pertinent assay to study genome stability, the cell cycle, DNA repair, and it serves as a biomarker for cancer, and to understand aging. Wild type CHO-K1 cells were used to identify the inducers of Phospho-H2AX Ser 139 from the Tox21 compound collections. Also cytotoxicity of the Tox21 10K compound library against the CHO-K1 cell line was tested by measuring the cell viability using CellTiter-Glo assay (Promega, Madison, WI).
Tox21 Assay Protocol Summary:
The CHO-K1 cells suspended in culture medium containing 10% FBS were dispensed at 1000 cells/ 3 ul/well in 1536-well white wall/solid bottom plates (Greiner Bio-One North America, NC) using a Multidrop Combi (Thermo Fisher Scientific Inc., Waltham, MA). After the assay plates were incubated at 37C overnight, 23 nl of compounds at 15 concentrations (from 5-48 columns) or positive control (from 1 to 4 columns) were transferred to the assay plates using a Pintool station (Wako, San Diego, CA) into each well resulting in a final DMSO concentration of 0.76%. After 3hr incubation at 37C, 3 uL/well CellTiter-Glo luminescent cell viability reagent (Promega Corporation, Madison, WI) was added using a Flying Reagent Dispenser (FRD) (Aurora Discovery, CA). After incubation at room temperature for 30 min, the luminescence intensity was read using a ViewLux plate reader (PerkinElmer, Waltham, MA).
On the % scale 0 is the no-effect control and ±100 the full control effect.

SMILES | activity change, negative = cytotoxicity
Cc1ccc(Br)cc1 | 0.126%
CCC(C)SSC(C)CC (stereo not given) | -1.91%
CN(C)c1cc(NC(=O)CNC(C)(C)C)c(O)c2c1C[C@H]1C[C@H]3[C@H](N(C)C)C(=O)C(C(N)=O)=C(O)[C@@]3(O)C(=O)C1=C2O | -5.96% [at 70.9 µM]
CC1=C(O)C(=O)CO1 | 4.17%
C=CC(C)(CCC=C(C)C)OC(=O)C(C)C (stereo not given) | -1.25%
COC(=O)c1ccc(C(=O)O)cc1 | 0.363%
CC(=O)OCC(=O)[C@@]1(O)CC[C@H]2[C@@H]3CCC4=CC(=O)C=C[C@]4(C)[C@H]3[C@@H](O)C[C@@]21C | 1.47% [at 70.9 µM]
CCCCCCC(=O)c1ccccc1 | 1.48%
O=C(O)CCC(=O)Nc1ccc(S(=O)(=O)Nc2nccs2)cc1 | -2.26% [at 70.9 µM]
Cc1ccc(S(=O)(=O)NC(=O)NN2CC3CCCC3C2)cc1 (stereo not given) | -0.92% [at 70.9 µM]
O=C(OOC(=O)c1ccccc1)c1ccccc1 | 5.64% [at 70.9 µM]
CC(C)(C)OC=O | 0.463%
COC(=O)/C=C(\C)CCC=C(C)C | -8.02%
CC(=O)OC1CCC(C(C)(C)C)CC1 (stereo not given) | -3.56%
CCO[Si](CC(C)C)(OCC)OCC | 0.22%
N=C(N)N1CCc2ccccc2C1 | 1.46% [at 14 µM]
CCc1ncc(C)[nH]1 | -1.79%
CC(C)CC(=O)N[C@H](C(=O)N[C@H](C(=O)N[C@@H](CC(C)C)[C@@H](O)CC(=O)N[C@@H](C)C(=O)N[C@@H](CC(C)C)[C@@H](O)CC(=O)O)C(C)C)C(C)C (Isovaleryl-VV[Sta]A[Sta]-OH) | 0.0334% [at 70.9 µM]
CCCCN=C(N)N=C(N)N | 0.83% [at 70.9 µM]
CCCCN(CCCC)CCCCCCN(CCCC)CCCC | 1.89%

SMILES | activity change, negative = cytotoxicity
CC/C=C\CCOC(=O)c1ccccc1 | -6.21%
COC(=O)c1c(C)cc(O)c(C)c1O | -12.5%
C[C@H]1COc2c(C3(N)CC3)c(F)cc3c(=O)c(C(=O)O)cn1c23 | 4.35% [at 70.9 µM]
Cc1nnc(C(=O)NC(C)(C)c2nc(C(=O)NCc3ccc(F)cc3)c(O)c(=O)n2C)o1 | 1.13% [at 70.9 µM]
NS(=O)(=O)c1cc2c(cc1C(F)(F)F)NCNS2(=O)=O | -2.39% [at 70.9 µM]
O=C(O)CCCCCCCCCC(=O)O | 0.0604%
NC(=O)CC[C@@H](N)C(=O)O | 3.68% [at 70.9 µM]
C[Si](C)(C)O[Si](O)(O)O | 1.16%
C[C@@H]1NC(=O)[C@@H](N)CNC(=O)[C@H](C2CCNC(N)=N2)NC(=O)/C(=C/NC(N)=O)NC(=O)[C@H](CNC(=O)C[C@@H](N)CCCN)NC1=O (stereo not given in full) | 1.7% [at 0.582 µM]
CN(C)CCC[C@@]1(c2ccc(F)cc2)OCc2cc(C#N)ccc21 | -6% [at 70.9 µM]
CC(=O)Nc1ccc(S(=O)(=O)Nc2cc(C)on2)cc1 | 0.477% [at 70.9 µM]
CCCCCCCCCCCBr | 1.65% [at 70.9 µM]
NNC(=O)CCCCC(=O)NN | 1.47%
O=S(=O)(O)c1cc(I)c(O)c2ncccc12 | 2.77% [at 70.9 µM]
CC(C)(C)C(=O)CCc1ccc(Cl)cc1 | -0.659%
C=CC(=O)OCC[N+](C)(C)C | -1.34%
CCCCOCCCC | 2.33%
CNC(C)=O | -0.456%
C/C(Cl)=C/CCl | -1.42%
CCCc1ccc(O)c(OC)c1 | -3.74%
